The whole screen tested about 310,000 compounds, of which about 2,200 (0.71%) showed an effect of 50% or more. The effect is printed as a negative number. The sample as a whole holds a higher share of strong results than the screen did.
Each compound was assayed against human ether-à-go-go-related gene (hERG) potassium channel (human, UniProt Q12809) (assay: primary screen, population patch clamp on CHO cells stably expressing hERG; higher = less effect of the substance).
Chain of human ether-à-go-go-related gene (hERG) potassium channel (Q12809 whole entry, looked up): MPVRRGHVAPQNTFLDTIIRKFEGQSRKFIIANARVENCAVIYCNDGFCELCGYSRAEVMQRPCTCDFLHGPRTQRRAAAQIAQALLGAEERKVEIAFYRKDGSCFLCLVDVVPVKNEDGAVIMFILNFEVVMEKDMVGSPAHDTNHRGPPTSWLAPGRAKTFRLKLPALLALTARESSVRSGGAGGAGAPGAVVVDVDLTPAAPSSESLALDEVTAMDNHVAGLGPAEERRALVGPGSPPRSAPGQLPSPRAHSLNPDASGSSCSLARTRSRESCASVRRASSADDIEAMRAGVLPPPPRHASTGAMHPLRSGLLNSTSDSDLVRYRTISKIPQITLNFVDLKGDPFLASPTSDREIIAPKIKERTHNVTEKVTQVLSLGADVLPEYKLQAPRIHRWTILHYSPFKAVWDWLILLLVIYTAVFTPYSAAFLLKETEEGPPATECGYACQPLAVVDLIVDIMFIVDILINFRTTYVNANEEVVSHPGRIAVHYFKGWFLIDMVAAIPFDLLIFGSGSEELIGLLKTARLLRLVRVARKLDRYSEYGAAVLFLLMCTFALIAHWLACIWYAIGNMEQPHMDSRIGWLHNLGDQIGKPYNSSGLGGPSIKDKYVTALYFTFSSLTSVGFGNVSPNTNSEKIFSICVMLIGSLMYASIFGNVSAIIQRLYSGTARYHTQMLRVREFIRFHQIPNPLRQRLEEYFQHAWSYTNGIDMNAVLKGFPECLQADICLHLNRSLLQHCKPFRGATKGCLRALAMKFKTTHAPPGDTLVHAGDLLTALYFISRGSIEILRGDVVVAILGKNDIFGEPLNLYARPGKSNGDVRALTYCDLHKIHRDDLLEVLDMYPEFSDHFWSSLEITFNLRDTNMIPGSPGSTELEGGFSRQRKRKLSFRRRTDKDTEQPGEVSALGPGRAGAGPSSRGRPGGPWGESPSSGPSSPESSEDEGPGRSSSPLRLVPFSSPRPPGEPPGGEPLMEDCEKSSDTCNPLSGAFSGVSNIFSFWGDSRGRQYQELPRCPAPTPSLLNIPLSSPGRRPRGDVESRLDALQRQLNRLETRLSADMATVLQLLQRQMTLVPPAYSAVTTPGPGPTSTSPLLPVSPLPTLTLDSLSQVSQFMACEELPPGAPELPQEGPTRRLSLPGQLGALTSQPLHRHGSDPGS
`O=C(CCCc1ccccc1)c1ccccc1` was tested, and the “hERG current change (%, negative = inhibition) at 1uM” value was 19.4%. In the case of `O=C(Oc1ccc2ccccc2c1)c1ccco1`, the “hERG current change (%, negative = inhibition) at 1uM” value is reported as -0.657%. With `O=c1c2c3c(sc2n(CCN2CCCCC2)c(=O)n1Cc1ccco1)CCCCC3` the “hERG current change (%, negative = inhibition) at 1uM” value was 3.26%. For `CCN1CCc2c(sc3c2c(NCc2ccco2)nc2nnnn23)C1`, the “hERG current change (%, negative = inhibition) at 1uM” value was -69.3%. For `O=C(NCCCN1CCCC1)c1ccc(CSCc2cccc(Cl)c2)o1`, the “hERG current change (%, negative = inhibition) at 1uM” value was -30.4%. With `CCN1CCN(c2ncnc3sc(C)c(-c4ccccc4)c23)CC1` the “hERG current change (%, negative = inhibition) at 1uM” value was -25.9%. For `Cc1cc(C)cc(-n2ncc3c2CCCC3NC(=O)c2csnn2)c1` (stereo not drawn), the “hERG current change (%, negative = inhibition) at 1uM” value was -84%. `CCCCOc1ccc(CSC2=NCCN2)cc1[N+](=O)[O-].Cl` was tested, and the “hERG current change (%, negative = inhibition) at 1uM” value was -22.3%. For `C=CCn1c(SCCN2CCCC2)nc2c([nH]c3ccccc32)c1=O`, the “hERG current change (%, negative = inhibition) at 1uM” value was -63.9%. For `COc1ccc(NC(=O)C(c2ccccc2)N(C)C(=O)c2ccc(=O)[nH]c2)cc1` (stereo not drawn), the “hERG current change (%, negative = inhibition) at 1uM” value was 16.6%. In the case of `Cc1ccc(C(=O)NC(=S)N(C)C2CCCCC2)cc1`, the “hERG current change (%, negative = inhibition) at 1uM” value is reported as 6.79%. In the case of `CCCc1ccc(-c2c(C)sc(N)c2C#N)cc1`, the “hERG current change (%, negative = inhibition) at 1uM” value is reported as 16.9%. With `CCC(=O)OC1(c2ccccc2)C(C)CN(C)CC1C.Cl` (stereo not drawn) the “hERG current change (%, negative = inhibition) at 1uM” value was 8.82%. In the case of `Cc1ccc(-n2ccnc(SCC(=O)NC3CCCCC3)c2=O)cc1F`, the “hERG current change (%, negative = inhibition) at 1uM” value is reported as 14.5%. In the case of `CN(C)CCN(C(=O)c1ccc2c(c1)OCCO2)c1nc2ccc(Cl)cc2s1.Cl`, the “hERG current change (%, negative = inhibition) at 1uM” value is reported as 10.8%. For `CCN1CCN(CCCNC(=O)CCC(=O)N2CCOc3ccc(Cl)cc32)CC1`, the “hERG current change (%, negative = inhibition) at 1uM” value was 6.48%. For `Nc1c(C(=O)NCCN2CCOCC2)c2nc3ccccc3nc2n1-c1ccccc1`, the “hERG current change (%, negative = inhibition) at 1uM” value was -3.09%. For `Cc1ccc(C)c(CN2C(=O)CSc3ccc(C(=O)NCC(C)CN4CCC(C)CC4)cc32)c1` (stereo not drawn), the “hERG current change (%, negative = inhibition) at 1uM” value was -70.4%. `O=C(CN1CCN(S(=O)(=O)N2CCCCCC2)CC1)Nc1ccc(Br)cc1` was tested, and the “hERG current change (%, negative = inhibition) at 1uM” value was -3.27%. `CC1C(=O)CC(c2ccc([N+](=O)[O-])cc2)NC1c1ccc([N+](=O)[O-])cc1.Cl` (stereo not drawn) was tested, and the “hERG current change (%, negative = inhibition) at 1uM” value was -51%. In the case of `CC(Sc1nc2ccc(Br)cc2[nH]1)C(=O)O` (stereo not drawn), the “hERG current change (%, negative = inhibition) at 1uM” value is reported as -11.3%. With `O=C(COc1ccc2c3c(c(=O)oc2c1)CCCC3)N1C[C@H]2C[C@@H](C1)c1cccc(=O)n1C2` the “hERG current change (%, negative = inhibition) at 1uM” value was -6%. With `Cc1ccc(-c2cc(C(F)(F)F)n3nc(C(=O)Nc4ccon4)cc3n2)cc1C` the “hERG current change (%, negative = inhibition) at 1uM” value was 7.99%. `O=C(CN1CCCC1)Nc1ccccc1Sc1ccc(Cl)cc1` was tested, and the “hERG current change (%, negative = inhibition) at 1uM” value was -0.77%. In the case of `CNC(=O)C1=C(C)Nc2nc3ccccc3n2C1c1ccc(F)cc1` (stereo not drawn), the “hERG current change (%, negative = inhibition) at 1uM” value is reported as 7.95%. With `Cc1nc(-c2cnn(-c3ccccc3)c2)c2cc(C)oc2n1` the “hERG current change (%, negative = inhibition) at 1uM” value was 10.3%. In the case of `COCCN(C(=O)COC(=O)c1ccc2[nH]c(C)c(C)c2c1)c1c(N)n(Cc2ccccc2)c(=O)[nH]c1=O`, the “hERG current change (%, negative = inhibition) at 1uM” value is reported as 7.98%. For `COc1ccc(/C=C/c2c([N+](=O)[O-])c(=O)n(C)c(=O)n2C)cc1OC`, the “hERG current change (%, negative = inhibition) at 1uM” value was 5.36%. For `CC(=O)c1ccc(N2CCN(c3ccccc3O)CC2)c([N+](=O)[O-])c1`, the “hERG current change (%, negative = inhibition) at 1uM” value was 12.9%. `COc1ccc(C(=O)N/N=C/c2ccc(OC)c(COc3ccc(F)cc3)c2)cc1` was tested, and the “hERG current change (%, negative = inhibition) at 1uM” value was 1.17%. `CN1CCN(C(=O)/C(C#N)=C/c2ccc(F)cc2)CC1.Cl` was tested, and the “hERG current change (%, negative = inhibition) at 1uM” value was 1.43%. `Clc1ccccc1OCCN1CCC(Cc2ccccc2)CC1.O=C(O)C(=O)O` was tested, and the “hERG current change (%, negative = inhibition) at 1uM” value was 10.6%. With `CCOc1ccccc1Nc1nc(N)nc(CN(C)C2CCCCC2)n1` the “hERG current change (%, negative = inhibition) at 1uM” value was -54.3%. For `O=C(O)C1CSC(c2ccccc2)N1C(=O)c1ccco1` (stereo not drawn), the “hERG current change (%, negative = inhibition) at 1uM” value was 10%. `O=C(O)C1=C[C@H](C2CC2)C[C@H](OCCCCO)O1` was tested, and the “hERG current change (%, negative = inhibition) at 1uM” value was 12.3%. In the case of `COc1ccc(/C=C2\Oc3cc(OC(=O)N4CCOCC4)ccc3C2=O)cc1`, the “hERG current change (%, negative = inhibition) at 1uM” value is reported as 3.7%. With `Cn1c(=O)c(Nc2ccc(Cl)cc2)c2c3c(cccc31)C(=O)c1ccccc1-2` the “hERG current change (%, negative = inhibition) at 1uM” value was 14.9%. For `Cc1cccc(NC(=O)CSc2nnnn2C)n1`, the “hERG current change (%, negative = inhibition) at 1uM” value was 12.6%. `CCOC(=O)C1(CCOc2ccccc2)CCN(Cc2cccn2-c2ncccn2)CC1` was tested, and the “hERG current change (%, negative = inhibition) at 1uM” value was -81.6%. For `C/C(N)=C(/C#N)C(=O)CSc1nc2ccc(C)cc2[nH]1`, the “hERG current change (%, negative = inhibition) at 1uM” value was 11%. `Cc1cccc(OCC(=O)N2CCN(S(C)(=O)=O)CC2)c1` was tested, and the “hERG current change (%, negative = inhibition) at 1uM” value was 9.87%. `CCC(C)(C)NC(=O)CN(C(=O)c1snc(C(N)=O)c1N)c1ccc2c(c1)OCO2` was tested, and the “hERG current change (%, negative = inhibition) at 1uM” value was 3.43%. In the case of `COc1ccc(C[C@H]2CN3C(=NC[C@@H]3Cc3ccc(O)cc3)N2C[C@H](C)NC(=O)CCC2CCCCC2)cc1`, the “hERG current change (%, negative = inhibition) at 1uM” value is reported as -14.9%. In the case of `CCc1ccc(-c2nc(CN3CCC(C(=O)NCc4ccccc4OC)CC3)c(C)o2)cc1`, the “hERG current change (%, negative = inhibition) at 1uM” value is reported as -13.1%. `Cc1cccc(-n2c(SCC(=O)NC3CCCC3)nnc2-c2ccoc2C)c1` was tested, and the “hERG current change (%, negative = inhibition) at 1uM” value was -68.6%. In the case of `CN(C)CCCN=Cc1c(-c2ccccc2)[nH]n(-c2nc3ccccc3s2)c1=O`, the “hERG current change (%, negative = inhibition) at 1uM” value is reported as -58.1%. With `COc1cc(OC)cc(C(=O)NCC(=O)OC2CCCCC2=O)c1` (stereo not drawn) the “hERG current change (%, negative = inhibition) at 1uM” value was -1.67%. `O=C(Nc1ccc(Cl)cn1)Nc1ccccc1F` was tested, and the “hERG current change (%, negative = inhibition) at 1uM” value was 0.928%. `c1coc(CNc2c3c(nc4ccccc24)CCC3)c1` was tested, and the “hERG current change (%, negative = inhibition) at 1uM” value was -82%. With `COc1ccc(C(=O)C2CCCN(C3CSCCSC3)C2)c(OC)c1` (stereo not drawn) the “hERG current change (%, negative = inhibition) at 1uM” value was -4.62%. In the case of `Cl.O=C(CN1C2=NCCCN2c2ccccc21)c1ccc(Cl)cc1Cl`, the “hERG current change (%, negative = inhibition) at 1uM” value is reported as -82.1%. For `CC1CN(C(=O)CCC(=O)NCc2ccccc2)c2cc(Cl)ccc2O1` (stereo not drawn), the “hERG current change (%, negative = inhibition) at 1uM” value was 0.521%. For `Cl.O=C(NCCCn1ccnc1)c1cc(Cl)cc(Cl)c1`, the “hERG current change (%, negative = inhibition) at 1uM” value was 4.65%. In the case of `COc1ccc(Cl)cc1N/C(N)=N/c1nc(C)cc(C)n1`, the “hERG current change (%, negative = inhibition) at 1uM” value is reported as -79.1%. With `O=C(CN1CCN(C(=O)c2cncn2-c2ccc(F)cc2)CC1)Nc1ccccc1C(F)(F)F` the “hERG current change (%, negative = inhibition) at 1uM” value was -68.3%. With `CC(C)[C@@H](C(=O)NC1CCN(Cc2ccccc2)CC1)N1C(=O)N2CCc3c([nH]c4ccccc34)[C@@]2(C)C1=O` the “hERG current change (%, negative = inhibition) at 1uM” value was -4.75%. `CCCCN1C2=NC(c3ccccc3)CN2c2ccccc21.Cl` (stereo not drawn) was tested, and the “hERG current change (%, negative = inhibition) at 1uM” value was -50.5%. For `CCCn1c(=NC(C)=O)c(C(=O)OCC)cc2c(=O)n3ccccc3nc21`, the “hERG current change (%, negative = inhibition) at 1uM” value was 8.09%. For `COc1ccc(N2CCc3c(C)nc4c(OC)cccc4c32)cc1`, the “hERG current change (%, negative = inhibition) at 1uM” value was -28.3%. With `O=C(Nc1ccc(N2CCN(C(=O)c3ccco3)CC2)cc1)c1cc(Br)ccc1Cl` the “hERG current change (%, negative = inhibition) at 1uM” value was 8.3%.
